ChEMBL document CHEMBL3988442, “University of Dundee, Small-Polar-MMV Screening Library” (2021)
The whole screen tested about 48,000 compounds, of which about 13,000 (27%) showed an effect of 50% or more. This is one part of the list.

tested on: Wolbachia pipientis; assay: Anti-Wolbachia Cell-Based Screen; assay type: functional; set-up: scale not given: in the data most compounds retested in dose-response had high values; conditions: 5 µM

Row | SMILES | Percent Effect [%]
1 | C=C(C)COc1ccccc1C(=O)NCCc1nncn1C | -0.8083
2 | CC(C)c1csc(C(=O)N(C)c2ccc(Br)cn2)n1 | -10.23
3 | O=C(NCCC(=O)N1CCCC1)c1nn(-c2ccccc2F)cc1O | -1.899
4 | CCOCC(=O)NCC(C)(O)c1cc(C)oc1C (stereo not drawn) | 5.951
5 | CC(=O)N1CC[C@H]2C(=O)N(c3ccsc3)CCO[C@H]2C1 | -22.82
6 | COCc1nc(CN2CCC3(CCCO3)CCC2=O)no1 (stereo not drawn) | -11.19
7 | Cc1nc(CN2CCCC(N(C)Cc3nnsc3Cl)C2)no1 (stereo not drawn) | -2.376
8 | O=C(O)C(F)(F)F.O=C(c1ccco1)N1CCC2(CCCN(c3ncccn3)C2)C1 (stereo not drawn) | 85.77
9 | CS(=O)(=O)c1ccc(OCCNCc2c(F)cccc2F)cc1 | -4.502
10 | COCCCN1CCCN(C(C)c2nc(C3CC3)no2)CC1 (stereo not drawn) | -0.2305
11 | CCc1nc(C)c([C@H]2CN(C)C[C@@H]2C(=O)NCc2ccccc2OC)[nH]1 | -8.879
12 | CC(C)Nc1cc(-c2c[nH]nc2C2CCN(C(=O)C3CC3)C2)ccn1 (stereo not drawn) | 259.2
13 | C/C=C(\C)CN1C[C@H](NC(=O)c2cc[nH]c2C)[C@@H](C2CC2)C1 | -10.95
14 | CC1(C)CN(Cc2csc(CS(C)(=O)=O)n2)Cc2ccccc21 | -1.783
15 | Cc1cc(C2CCCN2C(=O)CN2CC3(CCNCC3)OC2=O)on1 (stereo not drawn) | 8.935
16 | CC(C)[C@H]1CN(Cc2ccccn2)C[C@@H]1NC(=O)CC1CCC1 | -7.125
17 | O=C(NCCc1[nH]nc2c1CCCC2)C1CCCN(Cc2ccco2)C1 (stereo not drawn) | 3.369
18 | Cc1nc(C)c(C(=O)N2CCc3ccc(F)cc3C2C)o1 (stereo not drawn) | 2.437
19 | Cc1cc(C[C@@H]2COC[C@@H]2NC(=O)Cn2c(=O)oc3ccccc32)on1 | -2.365
20 | CCc1nccc(CN2CCC(CNC(=O)Nc3ccccc3)C2)n1 (stereo not drawn) | -10.66
21 | CC(=O)NC(C)C(=O)N(Cc1ccc(C)c(C)c1)C1CC1 (stereo not drawn) | -3.122
22 | CC(C)(C)OC(=O)N1CC(=O)N(CCc2ccccc2)CC(O)C1 (stereo not drawn) | 114.6

Row | SMILES | Percent Effect [%]
23 | COc1cccc(CN2CCCC2Cn2nc(C)nc2C)c1 (stereo not drawn) | 137
24 | CCOc1ccc(CCC(=O)N2CC[C@H]3C(=O)NCCO[C@H]3C2)cc1 | 8.218
25 | N#Cc1cccc(Cl)c1NCCc1n[nH]c(=O)[nH]1 | -15.54
26 | CCc1nc2n(n1)CC(NCc1cc3ccccc3o1)CC2 (stereo not drawn) | -28.44
27 | O=C(C1CCCC1)N1CC(c2nc(Cc3ccccc3)no2)C1 | 3.47
28 | CN(C)C1CCN(C(=O)c2cccc(S(=O)(=O)NCC3(C)COC3)c2)C1 (stereo not drawn) | 24.95
29 | Cc1ccc(CCNC(=O)N2CCC(Cc3cnn(C)c3)C2)cn1 (stereo not drawn) | 129.7
30 | CC(C)c1cc(C(=O)N2CCc3ccccc3C2C(=O)O)nn1C (stereo not drawn) | 7.9
31 | CC(C(=O)O)N1CC2(CCC1=O)CCN(CCc1ccccc1)CC2 (stereo not drawn) | -3.737
32 | COc1ccc(OCCNCCn2cccn2)cc1 | -1.614
33 | CCS(=O)(=O)NC1CCCN(Cc2ccn(C)c(=O)c2)C1 (stereo not drawn) | 5.979
34 | CN1C[C@@H](C(=O)NC2CCCC2)[C@@]2(COc3ccc(F)cc3C2=O)C1 | 83.49
35 | COc1ccc2[nH]c(=O)c(CN(C)CCN3CCCC3)cc2c1 | -6.943
36 | Cc1cc(N2CCCC(c3nccnc3N(C)C)C2)ncn1 (stereo not drawn) | 90.88
37 | c1cc(CNCC2Cn3nncc3CO2)cs1 (stereo not drawn) | 14.09
38 | O=C(NCc1ccccc1)N1CCC2(CC(=O)N(c3ccsc3)C2)C1 (stereo not drawn) | -8.501
39 | CC(CN1CCOCC1)NC1CCN(Cc2cccc(O)c2)CC1 (stereo not drawn) | -2.88
40 | CCc1nc(C2CCCN2Cc2nc3ccccc3o2)no1 (stereo not drawn) | -3.272
41 | COc1ccc(CNC(=O)NCC2CCOC2)c(C(F)(F)F)c1 (stereo not drawn) | -17.58
42 | Cn1cc(CN2CCC(CCC(=O)NC3CC3)CC2)cn1 | -12.61
43 | CSCCC(CO)NC(=O)c1sc(-c2ccccc2Cl)nc1C (stereo not drawn) | 13.6
44 | COc1ccc(OCC(C)NS(C)(=O)=O)cc1 (stereo not drawn) | -2.499

Row | SMILES | Percent Effect [%]
45 | Cc1cccc(-c2ccc3nc(C4CCN(CC5CC5)CC4)nn3c2)c1.O=C(O)C(F)(F)F | 10.89
46 | CN(C)C(=O)c1noc2c1CN(C(=O)CCCN1CCCCC1)CC2 | -13.23
47 | CCNC(=O)NCc1ccc(CN2CCCC(C)C2)cc1 (stereo not drawn) | -3.525
48 | N#Cc1cccnc1N1CCC(c2nc(C(F)(F)F)c[nH]2)CC1 | -10.33
49 | CNc1cc(C)nc(C2COCCN2Cc2csc(C)n2)n1 (stereo not drawn) | 118.8
50 | CC(C)c1nnc(NCCS(C)(=O)=O)s1 | -6.765
51 | N#Cc1ccccc1C(=O)N1C[C@@H](CN2CCCCC2)[C@@H](CO)C1 | -9.135
52 | COc1ccc(F)c(CN2CCCC3(CCN(C4CCOCC4)C3)C2)c1 (stereo not drawn) | -3.304
53 | COc1cccc(CNC[C@@]2(COc3cccnc3)C[C@@H](O)[C@@H](O)C2)c1.Cl.Cl | -11.87
54 | COC(=O)CCc1c(C)nn(-c2nc(C)cc(=O)[nH]2)c1C | 2.472
55 | CCN(Cc1ccncc1)C(=O)C(C)n1ccnc1C(C)C (stereo not drawn) | 110.2
56 | CCc1ccc(S(=O)(=O)N2CCCn3ncnc32)s1 | 83.72
57 | COCCOc1ncccc1-c1noc([C@@H]2CCCN2C2CCC2)n1 | -10.03
58 | CN(C)c1ccc(CN2C[C@H]3CC[C@@H]2CN(C2CCOCC2)C3)cn1 | 13.91
59 | O=C(C[C@@H]1COC[C@H]2CN(C(=O)c3cccnc3)C[C@@H]12)N1CCCC1.O=C(O)C(F)(F)F | 97.49
60 | Nc1cc2c(nn1)CCN(C(=O)CCc1ccc3c(c1)OCO3)C2 | -16.52
61 | Cc1cc(NCCCNc2cccnc2)n2nc(C)c(C)c2n1 | 88.33
62 | CCN1CCO[C@@H]2CN(C(=O)c3ccc4[nH]ccc4c3)CC[C@@H]2C1.O=C(O)C(F)(F)F | -16
63 | c1cc(CNCc2ccnc(N3CCCCC3)c2)c2c(c1)OCCCO2 | -27.55
64 | COc1cccc2c(=O)n(Cc3cc(C4CC4)[nH]n3)cnc12 | 104.8
65 | CCOc1ccnc(NCc2nc(C)cc(C(F)(F)F)n2)n1 | -1.038
66 | Cc1ccc(Oc2ncccc2C(=O)O)c(C)c1 | 113.8

Row | SMILES | Percent Effect [%]
67 | COc1ccccc1CNC1(CCO)CCOCC1 | 8.279
68 | CC(C)NC(=O)C1CCN(C(C)C(=O)N2CCc3sccc3C2)CC1 (stereo not drawn) | -8.464
69 | Cc1noc(C(C)N2CCN(CC(=O)N3CCCC3)CC2)n1 (stereo not drawn) | 104.8
70 | CCc1ccc(CN2C[C@@H](c3nc(C)no3)C[C@H]3OCC[C@H]32)o1.O=C(O)C(F)(F)F | 3.351
71 | O=C(CCc1cccs1)N1CCCC1c1noc(C2CC2)n1 (stereo not drawn) | 100.7
72 | Cn1ncc(N2CCC(CNC3CC(c4ccccc4)C3)CC2)cc1=O (stereo not drawn) | 0.2132
73 | Cc1ncsc1C(=O)N1CCC(O)(Cn2c(C)cc3ccncc32)CC1 | 102
74 | CC(C)OC(=O)N1CCCC2(CCC(=O)N(CCc3c[nH]cn3)C2)C1 (stereo not drawn) | 2.776
75 | O=c1ccn(Cc2nc(-c3ccccc3F)cs2)c(=O)[nH]1 | -9.097
76 | Cc1cccc(NC(=O)C2CCCN2C(=O)c2ccco2)c1C (stereo not drawn) | -37.39
77 | CCCN(CC1CC1)C(=O)Nc1ccc(N2CCSCC2)cc1C | -17.78
78 | N#Cc1cccnc1NC1CCN(c2ccccc2OC(F)F)C1=O (stereo not drawn) | -11.66
79 | COc1ccc(-c2ccc(C(=O)NS(C)(=O)=O)c(F)c2)c(F)c1 | 2.644
80 | CCc1nc(CN(C)CC2CCN(CC(C)O)CC2)no1 (stereo not drawn) | -10.69
81 | CCN1C[C@@H](C(=O)O)[C@H](c2cccc(OC)c2)C1 | 8.176
82 | CC(C)NC(=O)N1CCOC2(CCCN(c3ncccc3F)C2)C1.O=C(O)C(F)(F)F (stereo not drawn) | 108.5
83 | O=c1cc(-c2cccnc2)nc(-c2ccc(CN3CC[C@H](O)C3)cc2)[nH]1 | -0.3576
84 | CN(C)C(C(=O)NCCS(=O)(=O)N(C)C)c1cccc(F)c1 (stereo not drawn) | -10.76
85 | CN1CCC(N(C)CCC(=O)N2CCC(OCc3ccccc3)CC2)C1 (stereo not drawn) | -15.08
86 | CCn1nccc1CNC(=O)C(C)n1cc2c(n1)c(C)nn2C (stereo not drawn) | 13.18
87 | CCCC(=O)NC1CCc2c(ccc(=O)n2Cc2csc(C)n2)C1.O=C(O)C(F)(F)F (stereo not drawn) | 92.99
88 | CC(C)[C@]1(O)CN(C(=O)C2(Cn3cccn3)CC2)C[C@H]1C | 94.9

Row | SMILES | Percent Effect [%]
89 | Cn1nc(CN2CCCC2)c2c1CN(C(=O)c1cccnc1)CC2.O=C(O)C(F)(F)F.O=C(O)C(F)(F)F | -3.711
90 | CN(c1ccc(C(C)(C)C)cc1)S(=O)(=O)c1cc(C(=O)O)cs1 | -4.452
91 | CC(C)(C)CCNC(=O)c1ccc(Cl)c(NS(C)(=O)=O)c1 | -2.179
92 | Cc1cc(C2CCCN(C(=O)COc3ccc(F)cc3)C2)n[nH]1 (stereo not drawn) | -12.08
93 | CC(Cn1cccn1)NC(=O)NCCN1CCc2ccccc2C1 (stereo not drawn) | 1.571
94 | CN(C)CC1CN(Cc2ccsc2)Cc2nccn2C1.O=C(O)C(F)(F)F.O=C(O)C(F)(F)F (stereo not drawn) | -11.98
95 | CN1CCN(Cc2noc(-c3cc(-c4ccccc4F)n[nH]3)n2)CC1 | -9.744
96 | CN(C)c1cncc(C2CCN(CC3(O)CCCCC3)CC2)n1 | 90.17
97 | Cc1nsc(NC(=O)NC2CCN(C)CC2)n1 | -30.6
98 | N[C@H]1CC[C@@H](CN2CCCn3nc(CNC(=O)C4CCC4)cc3C2)CC1 | 11.2
99 | c1cncc(CN(CCCn2ccnc2)CC2CCOC2)c1 (stereo not drawn) | 114.4
100 | O=C(O)C(F)(F)F.O=c1cccnn1CC1CN(CC2CCCC2)Cc2nccn2C1 (stereo not drawn) | 100.1
101 | CC(C(=O)Nc1ccc(N2CCCCC2)nc1)n1ccnc1 (stereo not drawn) | 105.1
102 | CC(C)(C)c1nc(CN2CCCN(Cc3cccs3)CC2)no1 | 85.49
103 | CC[C@@H](CO)NC(=O)c1coc(COc2ccc(OC)cc2)n1 | -6.129
104 | CCOCCNCc1cc(O)c2cc(C)ccc2n1 | -3.741
105 | Cc1ncc(CN2CCCC2)c2cc(C(=O)c3ccc(Br)cc3)oc12.Cl | 139.8
106 | CC(=O)N1CCCC2(CCN(Cc3ccc(Cl)c(C(F)(F)F)c3)C2)C1 (stereo not drawn) | 13.59
107 | CS(=O)(=O)NC[C@H]1OC[C@@H]2CCN(Cc3ccc(F)cc3)C[C@@H]21.O=C(O)C(F)(F)F | -22.2
108 | COCCS(=O)(=O)Nc1ccc(-n2nccc2C(F)(F)F)cc1 | 0.6513
